Test results reported in PubChem BioAssay (Tox21).
Records with an inconclusive call do not appear. Where a call stands in place of a potency, no number is given. Active and inactive are the calls of the source. Calls come from the whole dose curve; as a rule, active = well fitted cell-killing curve with a large enough effect in the repeat runs; inconclusive = weak or mixed curves, or effect the other way; inactive = no such curve, though single readings can be large or run the other way.

Test: qHTS assay to identify aromatase inhibitors - cell viability counter screen (AID 743084);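 note: cells stimulated with testosterone during compound exposure; nearly all actives have a fitted effect of over 55% in size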
Details: MCF-7 aro ERE viability, CellTiter-Fluor, 24 h; series mostly up to 70.3 µM
Potency is the fitted concentration of half-maximal effect.

Structure (SMILES) | Potency
CN=C(NC)NCc1ccccc1 | inactive
C[C@@H]1C/C=C/C=C/C=C/C=C/[C@H](O[C@@H]2O[C@H](C)[C@@H](O)[C@H](N)[C@@H]2O)C[C@@H]2O[C@](O)(C[C@@H](O)C[C@H]3O[C@@H]3/C=C/C(=O)O1)C[C@H](O)[C@H]2C(=O)O | inactive
CCCCOC(=O)C(=O)Nc1cccc(-c2nn[nH]n2)c1 | inactive
CC[C@H](CC[C@@H](C)[C@H]1CC[C@H]2[C@@H]3CC=C4C[C@@H](O)CC[C@]4(C)[C@H]3CC[C@]12C)C(C)C | inactive
COC(=O)CCC(=O)CN | inactive
CC(=O)N[C@@H](CC(=O)N[C@@H](CCC(=O)O)C(=O)O)C(=O)O | inactive
CCOC(=O)[C@H](CCc1ccccc1)N[C@H]1CCCN2CCC[C@@H](C(=O)O)N2C1=O | inactive
O=[N+]([O-])c1ccc(Oc2ccc(N=C=S)cc2)cc1 | inactive
C=C1c2c(Cl)ccc(O)c2C(O)=C2C(=O)[C@]3(O)C(O)=C(C(N)=O)C(=O)[C@@H](N(C)C)[C@@H]3[C@@H](O)[C@H]12 | inactive
O=C(O)c1cccc(/C=C2/C[C@@H]3[C@@H](/C=C/[C@@H](O)C4CCCCC4)[C@H](O)C[C@@H]3O2)c1 | inactive
CC(=O)O[C@H]1CC[C@@]2(C)C(=CC[C@H]3[C@@H]4CC[C@H](C(C)=O)[C@@]4(C)CC[C@@H]32)C1 | inactive
NNc1nnc(Cc2ccncc2)c2ccccc12 | inactive
CS(=O)(=O)NC(=O)CCC/C=C\C[C@H]1C(=O)C[C@@H](O)[C@@H]1/C=C/[C@H](O)COc1ccccc1 | inactive
CCCCC(F)(F)[C@@]1(O)CC[C@H]2[C@@H](CC(=O)[C@@H]2CCCCCCC(=O)O)O1 | inactive
C[C@H](CSC(=O)c1ccccc1)C(=O)N1C[C@@H](Sc2ccccc2)C[C@H]1C(=O)O | inactive
CC1(C)N=C(N)N=C(N)N1c1ccc(Cl)cc1 | inactive
N[C@@H](C(=O)N[C@@H]1C(=O)N2C(C(=O)O)=C(Cl)CC[C@H]12)c1ccccc1 | inactive

Structure (SMILES) | Potency
O=P(O)(O)OC(Cn1cncn1)(Cn1cncn1)c1ccc(F)cc1F | inactive
CCCCCCCCCCCCCCCCCC(=O)OCCO | inactive
Cc1nnc(C(C)C)n1C1C[C@H]2CC[C@@H](C1)N2CC[C@H](NC(=O)C1CCC(F)(F)CC1)c1ccccc1 (some centres undefined) | inactive
CCC(=O)OCC(=O)[C@@]1(OC(=O)CC)[C@@H](C)C[C@H]2[C@@H]3CCC4=CC(=O)C=C[C@]4(C)[C@@]3(Cl)[C@@H](O)C[C@@]21C | inactive
O=c1[nH]cnc2[nH]cc(CN3CCCCC3)c12 | inactive
CC(C)(C)NC(=O)[C@H]1CC[C@H]2[C@@H]3CC=C4C=C(C(=O)O)CC[C@]4(C)[C@H]3CC[C@]12C | inactive
C[N+]1(C)CCN(CC(O)(c2ccccc2)C2CCCCC2)CC1 (centres undefined) | inactive
CN[C@@H]1[C@@H](O)[C@@H](O[C@@H]2[C@@H](O)[C@H](OC3OC(CN)=CCC3N)[C@@H](N)C[C@H]2N)OC[C@]1(C)O (some centres undefined) | inactive
O=C(O)c1ccc(OCCn2ccnc2)cc1 | inactive
CCCC(=O)N1CCCN(c2nc(N)c3cc(OC)c(OC)cc3n2)CC1 | inactive
CO[C@H]1C[C@H](O[C@H]2[C@H](C)O[C@@H](O[C@@H]3/C(C)=C/C[C@@H]4C[C@@H](C[C@]5(C=C[C@H](C)[C@@H](C6CCCCC6)O5)O4)OC(=O)[C@@H]4C=C(C)[C@@H](O)[C@H]5OC/C(=C\C=C\[C@@H]3C)[C@]54O)C[C@@H]2OC)O[C@@H](C)[C@@H]1O | inactive
OCC(O)COc1ccc(Cl)cc1 (centres undefined) | inactive
CC(C(=O)O)c1ccc(C2CCCCC2)c2ccccc12 (centres undefined) | inactive
C/C=C1\NC(=O)[C@H]2CSSCC/C=C/[C@H](CC(=O)N[C@H](C(C)C)C(=O)N2)OC(=O)C(C(C)C)NC1=O (some centres undefined) | 13.3 µM (active)
Cn1cc(NC(=O)c2cc(NC(=O)c3cc(NC=O)cn3C)cn2C)cc1C(=O)NCCC(=N)N | inactive
CO[C@H]1C[C@H](O[C@H]2[C@H](C)[C@@H](O[C@@H]3O[C@H](C)C[C@H](N(C)C)[C@H]3OC(C)=O)[C@@H](C)C[C@]3(CO3)C(=O)[C@H](C)[C@@H](OC(C)=O)[C@@H](C)[C@@H](C)OC(=O)[C@@H]2C)O[C@@H](C)[C@@H]1OC(C)=O | inactive
CO[C@H]1[C@@H](O)[C@H](N)[C@@H](O[C@H]2O[C@H]([C@H](C)N)CC[C@H]2N)[C@H](O)[C@@H]1N(C)C(=O)CN | inactive
